# Rows were chosen to be rich in hits. Some 3.3% of all compounds tested hit in one or more screens of this group.
# LmPK inh = qHTS Assay for Inhibitors of Leishmania Mexicana Pyruvate Kinase (LmPK). Q27686. purified LmPK, Kinase-Glo ATP luminescence, 1 h. Potency, µM (top dose mostly 57.5 µM), hits mostly inhibitors. 290,000 tested, 0.37% active
# Target sequence (Q27686 whole entry, looked up): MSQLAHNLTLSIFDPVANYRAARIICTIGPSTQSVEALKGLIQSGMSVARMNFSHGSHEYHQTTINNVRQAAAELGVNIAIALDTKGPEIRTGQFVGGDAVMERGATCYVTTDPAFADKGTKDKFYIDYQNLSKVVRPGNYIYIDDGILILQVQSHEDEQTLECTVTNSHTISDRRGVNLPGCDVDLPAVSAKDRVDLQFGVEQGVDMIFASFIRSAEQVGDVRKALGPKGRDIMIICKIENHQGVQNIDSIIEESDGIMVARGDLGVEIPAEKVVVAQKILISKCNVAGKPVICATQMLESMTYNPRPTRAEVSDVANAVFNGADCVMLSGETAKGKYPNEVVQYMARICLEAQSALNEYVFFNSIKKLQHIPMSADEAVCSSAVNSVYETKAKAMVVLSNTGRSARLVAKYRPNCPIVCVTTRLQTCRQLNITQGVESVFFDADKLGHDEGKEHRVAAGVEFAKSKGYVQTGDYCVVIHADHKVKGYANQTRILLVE
#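 qHTS format; LmPK 0.1 nM; substrates PEP 0.5 mM and ADP 0.1 mM. One-hour room-temperature incubation, then coupled luciferase luminescence; 0.5 nM enzyme wells mark activation.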
# Tb PYK inh = qHTS of Trypanosoma Brucei Inhibitors; TbPYK enzyme, Kinase-Glo Plus ATP luminescence, 45 min; Potency, µM (highest dose often 76.8 µM), usual class: inhibitors; 410,000 tested, 0.12% active; AID 624173, 2012; also: nearly all actives have a fitted effect of over 50% in size
#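 T. brucei PYK with substrate was exposed to pin-transferred compounds across a concentration series, then started with 130 uM ADP (final). After 45 min at room temperature, Kinase-Glo Plus luminescence was read, normalized and curve-fitted.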
# NS1 inh = qHTS Assay for Inhibitors of Influenza NS1 Protein Function; AID 2326, 2010; 270,000 tested, 0.4% active; Potency, µM (titrated, usually from 46.1 µM); calls by dose curve; also: actives are rising curves; nearly all actives have a fitted effect of over 50% in size
#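 OD600 was taken as the measure of yeast growth restored by compound in an NS1-expressing S. cerevisiae strain. Cells had been washed out of glucose medium and diluted 1:100 into galactose -URA medium, pH 6.0.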
# Sm TGR inh = qHTS Assay for the Inhibitors of Schistosoma Mansoni Peroxiredoxins | Schistosoma mansoni thioredoxin glutathione reductase (TGR), Q962Y6 | purified TGR, DTNB reduction, TNB absorbance 405 nm | Potency, µM (doses to about 114 µM), usual class: inhibitors | 360,000 tested, 3% active; also: nearly all actives have a fitted effect of over 60% in size
#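 First, TGR (20 nM dispensed) and NADPH were mixed with compound. Second, a 15 min room-temperature incubation followed. Third, further NADPH and then DTNB were added to start the reaction. Finally, TNB absorbance was monitored kinetically.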
# RE007 growth inh = qHTS Assay for Inhibitors of the HIV-1 protein Vpr; S. pombe RE007 Vpr strain, BacTiter-Glo ATP luminescence, 24 h; 360,000 tested, 0.21% active; Potency, µM (titrated, usually from 92.2 µM), actives largely listed as inhibitors; active = well fitted falling curve with a large enough effect; inconclusive = small, poorly fitted or top-dose-only effect; inactive = no such curve, though single readings can be large or run the other way; also: nearly all actives have a fitted effect of over 50% in size
#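 Fission yeast strain RE007, carrying one chromosomally integrated HIV-1 vpr copy, was seeded at OD 0.01 in PMG+AL medium with 23 nL pinned compound. After 24 h at 30 °C and 99% humidity, viability was read by BacTiter-Glo luminescence.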
# SARS PLpro yeast = qHTS of Yeast-based Assay for SARS-CoV PLP; S. cerevisiae expressing SARS-CoV PLpro, growth rescue; Potency, µM (highest dose often 32.9 µM), hits mostly activators; 330,000 tested, 0.19% active; calls by dose curve; also: nearly all actives have a fitted effect of over 55% in size
# LmPK inh confirm = Confirmation Assay for Inhibitors of Leishmania Mexicana Pyruvate Kinase (LmPK); shares compounds with LmPK inh; purified LmPK, Kinase-Glo ATP luminescence, 1 h; Potency, µM (top dose mostly 57.5 µM), actives largely listed as inhibitors; 150 tested, 40% active;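 active = compounds giving a full or partial concentration-response curve, as inhibitors or activators; inconclusive = weak, top-dose-only or unclear curve responses; inactive = no response at any tested dose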
# A number is an active result; . = inactive; ? = inconclusive; / = no result shown; ! = a repeat was not active; [ ] = remark or other dose. Unless noted, calls follow the shape of the dose curve; as a rule, active = well fitted curve in the direction sought with a large enough effect; inconclusive = small, poorly fitted or top-dose-only effect, or another doubt; inactive = no such curve, though single readings can be large; an effect the other way counts as inactive or inconclusive.
SMILES,LmPK inh,Tb PYK inh,NS1 inh,Sm TGR inh,RE007 growth inh,SARS PLpro yeast,others
O=C(NCCc1ccc(Cl)cc1)C(=O)NCC(c1ccco1)S(=O)(=O)c1cccs1 (configuration not stated),/,.,/,40µM,/,/,
O=C(O)C1=C[C@@H](c2ccc3c(c2)OCO3)C[C@@H](OCCCCO)O1,.,.,.,44.7µM,.,.,
Cc1ccc(S(=O)(=O)C=CS(=O)(=O)c2ccc(C)cc2)cc1,/,?,/,/,1.4µM,/,
CCc1cccc(NC(=O)CC(c2ccc(OC)cc2)N2Cc3ccccc3C2=O)c1 (configuration not stated),/,.,/,.,/,/,
O=C(NCC(c1cccs1)S(=O)(=O)c1cccs1)c1ccc(C(F)(F)F)cc1 (configuration not stated),/,.,/,?,/,/,
Cc1c(C(=O)NC(=S)Nc2ccc(NC(=O)c3cccs3)cc2)oc2ccccc12,7.1µM,.,.,0.63µM,.,.,LmPK inh confirm=.
C=CCc1cccc(C=Nc2ccc(Br)cc2)c1O,.,.,/,.,.,.,
O=C1C=CC(=O)N1c1ccc2ccccc2c1,/,?,/,/,2.24µM,/,
O=c1c2ccccc2sn1-c1cc(S(=O)(=O)N2CCOCC2)ccc1N1CCCC1,8.9µM,?,?,?,.,.,LmPK inh confirm=?
Cc1ccc(NC(=S)Nc2ccc3cn[nH]c3c2)cc1,.,.,.,.,.,.,
COc1ccccc1-c1cc(C(F)(F)F)nc(S(=O)(=O)CCCC(=O)NC(C)C)n1,.,.,.,.,.,.,
CC(O)CNc1ccc([N+](=O)[O-])cc1S(=O)(=O)N1CCOCC1 (configuration not stated),.,.,/,.,.,.,
CCCOc1ccc(N2C(=O)CC(N(O)c3ccccc3)C2=O)cc1 (configuration not stated),.,.,.,?,.,.,
NC(=O)[C@@H]1CCNc2c(I)cc([N+](=O)[O-])cc2C(=O)N[C@@H](CO)C(=O)N[C@@H](Cc2ccc(O)cc2)C(=O)N1,.,/,11µM,?,/,.,
O=C1c2ccccc2NC(c2cccc(O)c2)N1Cc1ccco1 (configuration not stated),.,.,.,32µM,.,.,
CCN(CC)CC(C)CNC(=O)c1cc(-c2ccc(Br)s2)nc2ccccc12 (configuration not stated),/,.,/,.,/,/,
C=CCN1C(=O)/C(=C/c2ccc(Br)s2)C(=O)NC1=S,.,.,.,2.5µM,?,.,
c1ccc(Nc2scc(-c3ccccc3)[n+]2Cc2ccco2)cc1,.,.,/,40µM,.,.,
CCOc1ccc(NC(=O)Cn2cc(C(=O)c3ccc(OCC)cc3)c(=O)c3cc4c(cc32)OCCO4)cc1,/,.,/,.,/,/,
CCCN(CCC)C(=O)Cn1c(=O)n(Cc2ccc(C(=O)NCCc3ccc(Cl)cc3)cc2)c(=O)c2ccccc21,/,.,/,.,/,/,
Cc1ccc(NC(=O)C(=O)NCC(c2cccnc2)N2CCN(Cc3ccccc3)CC2)cc1F (configuration not stated),/,.,/,.,/,/,
Cc1cccc(N2CSC3=C(C#N)C(c4ccc(C)o4)CC(=O)N3C2)c1 (configuration not stated),.,/,1.78µM,11.2µM,/,.,
CC1(C)CC(=O)C(CC(=O)Nc2ccc(S(N)(=O)=O)cc2)=C(O)C1,.,.,.,.,.,.,
COc1ccc(C(=O)NCC(c2ccco2)S(=O)(=O)c2cccs2)cc1 (configuration not stated),/,.,/,8.9µM,/,/,
S=C(Nc1ccccc1)Nc1ccc2cn[nH]c2c1,.,.,.,?,.,.,
SMILES,LmPK inh,Tb PYK inh,NS1 inh,Sm TGR inh,RE007 growth inh,SARS PLpro yeast,others
CCS(=O)(=O)c1ccc2oc(Nc3ccccc3Cl)nc2c1,.,.,.,.,.,.,
C=CCN1C(=O)NC(=O)/C(=C/C=C/c2ccccc2)C1=O,.,.,/,10µM,.,.,
CCS(=O)(=O)c1ccc2oc(Nc3ccccc3Br)nc2c1,15.8µM,.,.,.,.,.,
O=C(NCC(c1cccs1)S(=O)(=O)c1cccs1)c1ccc(F)c(F)c1 (configuration not stated),/,.,/,?,/,/,
CC1CCc2onc(C(=O)N3CCN(c4ccc(F)cc4)CC3)c2C1 (configuration not stated),/,.,/,.,/,/,
COC(=O)[C@H]1[C@H]2C[C@@H]3c4[nH]c5ccccc5c4CCN3C[C@H]2C[C@@H](OC(=O)c2cc(OC)c(OC)c(OC)c2)[C@@H]1OC,/,.,/,/,/,/,
Cc1ccc(C)c(NC(=O)Cn2cc(C(=O)C3CCCCC3)c3ccccc32)c1,/,.,/,.,/,/,
COc1ccc(OCC(=O)Nc2nnc3n2CCS3)cc1,/,.,/,.,/,/,
COc1cc(Cl)c(C)cc1NC(=O)COC(=O)c1cc[n+]([O-])cc1,2.8µM,.,/,.,.,.,LmPK inh confirm=.
Oc1ccc(O)c(Cc2nc3ccccc3s2)c1,.,.,/,50µM,.,.,
COc1ccc(C(=O)/C(Br)=C/C(=O)O)cc1,/,.,/,/,/,/,
C1=CC(Cc2cncs2)c2ccccc21 (configuration not stated),/,.,/,50µM,.,.,
O=[N+]([O-])c1ccc(-c2ccccc2)c([As](=O)(O)O)c1,.,.,.,2µM,/,.,
N#Cc1c(NC(=O)c2ccc([N+](=O)[O-])o2)sc2c1CCC2,.,.,.,35.5µM,?,.,
O=C(CC1(O)C(=O)N(CCc2ccccc2)c2ccc(Br)cc21)c1ccccc1O (configuration not stated),/,.,/,.,/,/,
O=C(NCc1ccco1)[C@@H]1CSC2c3ccccc3C(=O)N21 (some centres not stated),.,.,.,32µM,.,.,
O=C1C=CC(=O)N1,/,.,/,0.89µM,?,/,
COc1cc(NC(=O)CC(C)n2ccnc2)cc(OC)c1 (configuration not stated),.,.,.,.,.,.,
Cc1oc2c(c1C(=O)Nc1ccccc1Br)C1=NCCN1C=N2,/,.,/,.,/,/,
CC(C)(C)C(=O)Nc1cccc(C(=O)OCc2cc(=O)n3nc(C4CC4)sc3n2)c1,/,.,/,.,/,/,
Cc1ccc(C(=O)CC(C(=O)O)n2cncn2)cc1 (configuration not stated),.,.,.,.,.,.,
COC(=O)c1c(NC(=O)CCS(=O)(=O)c2ccccc2)sc2c1CCN(C)C2,.,.,.,?,.,.,
COc1ccc(C2=Nc3ccc(OC(F)(F)F)cc3NC(c3cccnc3)=N2)cc1,/,.,/,.,/,/,
CCC(CC)c1nn2c(=O)cc(COc3ccc(NC(=O)c4cccc(C)c4)cc3)nc2s1,/,.,/,.,/,/,
CCCN1CCc2c(sc(NC(=O)CCS(=O)(=O)c3ccccc3)c2C(=O)OC)C1,.,.,.,22µM,.,.,
CN(c1ncccc1CNc1nc(Nc2ccc3c(c2)CC(=O)N3)ncc1C(F)(F)F)S(C)(=O)=O,/,.,/,/,/,/,
O=C(O[C@@H]1OC2COC(=O)c3cc(O)c(O)c(O)c3-c3c(cc(O)c(O)c3O)C(=O)O[C@@H]([C@H]1O)[C@@H]2O)c1cc(O)c(O)c(O)c1,.,?,.,28µM,.,13µM,

# Source: PubChem BioAssay
